The source made the active and inactive calls.
How the values were obtained:
[1] = biological target: Albumin (Bos taurus) (UniProt P02769); assay: bovine serum albumin binders on microarray, profiling panel, artefact control for SMM control protein annotation, biochemical, small-molecule microarray, Alexa647 label, 635/667 nm fluorescence (AID 1118); settings: BSA-A647 binding, fluorescence 635 nm, higher = more signal;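 further: score merges 667 nm emission intensity and signal-to-noise per printed compound spot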
[2] = small-molecule microarray binders of probe aXIP, primary screen, biochemical, NeuroSMM set, 635/667 nm fluorescence (AID 1119); settings: higher = more signal, called active from +8 up or from −8 down;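 further: probe is the protein aXip251-270 applied at 1 µg/mL to compound-printed slides; binding of probe to printed compounds measured as 667 nm fluorescence plus signal to noise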
[3] = small-molecule binders of probe aNOTCH3, primary screen, biochemical, small-molecule microarray, 635/667 nm fluorescence (AID 1120); settings: higher = more signal;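 further: probe is a biotin-tagged antibody raised against NOTCH3 rather than NOTCH3 protein; score merges spot fluorescence near 667 nm with spot signal to noise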
[4] = small-molecule binders of probe aNOTCH2, primary screen, biochemical, small-molecule microarray, 635/667 nm fluorescence (AID 1121); settings: higher = more signal;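 further: score merges feature fluorescence read at 667 nm with its signal to noise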
[5] = biological target: Carbonic anhydrase 2 (Homo sapiens) (UniProt P00918); assay: CAII small-molecule binders, profiling panel, biochemical, small-molecule microarray, Alexa647-labelled CAII (AID 1122); settings: CAII-A647 binding fluorescence, higher = more signal
[6] = COS7 lysate on small-molecule microarray, probe aHis, 635 nm (AID 1123); settings: COS7 cell lysate, fluorescence, higher = more signal;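 further: z-score combines 667nm fluorescence intensity with signal-to-noise per printed compound spot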
[7] = compound binding in COS7 lysate, probe aLAP1, primary screen, cell lysate, small-molecule microarray (AID 1124); settings: probe aLAP1, fluorescence, higher = more signal;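 further: lysate comes from COS7 cells expressing LAP1 and is applied at 0.3 µg/mL; score merges spot fluorescence near 667 nm with signal-to-noise over triplicate slides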
[8] = tested on: Sam68 (KHDRBS1); assay: Sam68 small-molecule binders, primary screen, biochemical, small-molecule microarray, 635 nm fluorescence (AID 1125); settings: small-molecule microarray binding, higher = more signal;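 further: score merges 667 nm channel intensity with signal to noise over triplicate slides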
[9] = tested on: Chordin-like protein 2 (CHRDL2); assay: CHRDL2 small-molecule binders, primary screen, biochemical, small-molecule microarray, 635 nm fluorescence (AID 1126); settings: small-molecule microarray binding, fluorescence 635 nm; higher = more signal;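 further: printed compound slides probed with Chrdl2 protein at 4 µg/mL for 1 h at 4 C; score merges 667 nm emission intensity with signal to noise over three replicate slides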
[10] = biological target: Concanavalin-A (Canavalia ensiformis) (UniProt P02866); assay: ConA small-molecule binders, primary screen, artefact control for SMM control protein annotation, biochemical, small-molecule microarray, Alexa647 label, 635 nm (AID 1127); settings: ConA-A647 binding fluorescence, higher = more signal;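 further: z combines 667 nm emission intensity with signal-to-noise across three replicate slides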
Sequence of Concanavalin-A (Canavalia ensiformis) (P02866 whole entry, looked up): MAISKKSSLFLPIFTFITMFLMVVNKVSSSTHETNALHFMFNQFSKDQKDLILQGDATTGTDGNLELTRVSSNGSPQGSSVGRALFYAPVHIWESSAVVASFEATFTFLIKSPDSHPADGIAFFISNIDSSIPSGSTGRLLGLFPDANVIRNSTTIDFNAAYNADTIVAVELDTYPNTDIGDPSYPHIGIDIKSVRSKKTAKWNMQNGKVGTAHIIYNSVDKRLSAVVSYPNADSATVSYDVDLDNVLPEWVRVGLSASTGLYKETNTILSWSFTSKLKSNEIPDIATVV

Sequence of Albumin (Bos taurus) (P02769 whole entry, looked up): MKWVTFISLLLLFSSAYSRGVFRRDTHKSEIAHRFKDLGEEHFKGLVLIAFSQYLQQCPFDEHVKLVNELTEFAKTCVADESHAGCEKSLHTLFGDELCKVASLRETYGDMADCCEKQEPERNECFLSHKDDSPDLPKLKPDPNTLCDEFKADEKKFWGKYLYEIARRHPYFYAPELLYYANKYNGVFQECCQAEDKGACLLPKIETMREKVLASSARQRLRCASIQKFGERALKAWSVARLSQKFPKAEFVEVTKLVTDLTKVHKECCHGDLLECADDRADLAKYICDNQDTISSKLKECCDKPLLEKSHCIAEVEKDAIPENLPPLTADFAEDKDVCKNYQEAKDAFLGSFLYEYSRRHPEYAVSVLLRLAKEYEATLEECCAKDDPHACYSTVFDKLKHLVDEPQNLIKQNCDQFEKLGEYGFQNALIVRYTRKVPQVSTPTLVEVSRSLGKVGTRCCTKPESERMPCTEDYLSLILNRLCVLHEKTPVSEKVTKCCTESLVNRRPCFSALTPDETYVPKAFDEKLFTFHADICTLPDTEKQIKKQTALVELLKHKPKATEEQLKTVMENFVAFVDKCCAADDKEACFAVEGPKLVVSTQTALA

SMILES	composite z-score [1]	composite Z-score [2]	composite z-score [3]	composite z-score [4]	composite z-score [5]	composite z-score [6]	composite z-score [7]	composite z-score [8]	composite z-score [9]	composite z-score [10]
C=CCC(OC(C)=O)[C@@H]1[C@@H](N(Cc2ccc(-c3ccccc3)cc2)C(=O)Cc2ccc(F)cc2)c2cc(OCCCO)ccc2N1C(=O)c1ccc2ccccc2n1 (stereo not given in full)	0.59	-1.01 (inactive)	0.0653	-0.0796	-0.161	0.164	0.0508	-0.0112	0.255	-0.526
CC(=O)NCCCC[C@@H]1NC(=O)[C@@H]2C[C@H](C(=O)NCCCCCCNC(=O)CS)[C@H](c3ccc(O)cc3)N2C1=O	-0.0424	-0.202 (inactive)	-0.256	-0.129	0.597	0.846	0.386	0.464	-0.573	0.647
[N-]=[N+]=NCc1ccccc1C[C@@]1(C(=O)NCC(O)CO)N=C(c2ccc(OCCCO)cc2)O[C@@H]1c1ccccc1CN=[N+]=[N-] (stereo not given in full)	1.01	-0.082 (inactive)	0.319	-0.0335	0.546	3.29	-0.0011	1.29	-0.257	1.1
Cc1ccc([C@H]2[C@H](C(=O)O)[C@H](Sc3ccccc3)[C@@H](C(C)C)N2S(=O)(=O)c2ccc(C)cc2)cc1	0.907	0.497 (inactive)	0.249	0.0303	0.66	2.25	0.722	1.31	-0.299	1.09
NCCCCCNC(=O)[C@H]1C[C@H]2C(=O)NCC(=O)N2[C@H]1c1cccc(OCCO)c1	0.0356	0.131 (inactive)	0.204	-0.136	0.429	1.12	0.391	1.32	0.636	1.16
O=C(CS)NCCCCCCNC(=O)[C@H]1C[C@H]2C(=O)N3CCC[C@H]3C(=O)N2[C@H]1c1cccc(OCCO)c1	0.0023	-0.254 (inactive)	0.0242	-0.105	0.528	2.51	0.407	1.29	0.97	1.02
COc1c(C)cc(-c2cc3c(c(-c4ccc(Oc5ccccc5)cc4)n2)[Si](C(C)C)(C(C)C)OC3)cc1C	-0.237	-0.591 (inactive)	0.0208	0.0016	-0.229	-0.202	0.151	-1.07	-0.206	-0.52
NC(=O)NCC#Cc1ccc2c(c1)[C@]1(C(=O)N2)[C@H](C(=O)NC[C@H](O)c2ccccc2)[C@H]2C(=O)O[C@H](c3ccccc3)[C@H](c3ccccc3)N2[C@@H]1c1ccc(O)cc1	0.496	0.58 (inactive)	0.51	0.159	0.501	2.15	0.743	0.998	0.395	1.13
COC(=O)[C@@]1(Cc2ccccc2)[C@H]2c3cc(C(=O)N4CCCC4)n(C)c3C[C@H]2CN1C(=O)c1ccccc1	1.06	0.363 (inactive)	0.347	-0.138	0.912	2.35	0.711	-0.0981	-1.18	1.07
COC(=O)C(CC#Cc1ccc2c(c1)[C@]1(C(=O)N2)[C@H](C(=O)NC[C@H](O)c2ccccc2)[C@H]2C(=O)O[C@H](c3ccccc3)[C@H](c3ccccc3)N2[C@@H]1c1ccc(OCCO)cc1)C(=O)OC	0.516	2.12 (inactive)	1.4	0.146	0.556	2.94	0.811	1.27	0.75	1.02
CO[C@H]1O[C@H](CO)[C@@H](OC(=O)Nc2ccc(Oc3ccccc3)cc2)[C@H](OC(=O)Nc2ccccc2)[C@H]1OC(=O)Nc1ccccc1	0.832	0.914 (inactive)	0.295	-0.0064	0.467	2.09	-0.0652	1.3	-0.0078	1.16
COC(=O)c1ccc(C(O)C2C=CC3C(=O)N(C)C(=O)C3N2NC(=O)OC(C)(C)C)o1 (stereo not given)	0.538	1.02 (inactive)	0.178	0.135	0.436	0.489	0.734	0.94	-0.0987	0.494
N#Cc1ccc(NN2C(C(O)c3ccc([N+](=O)[O-])cc3)C=CC3C(=O)N(c4ccccc4)C(=O)C32)cc1 (stereo not given)	0.552	0.156 (inactive)	0.0847	0.181	0.758	2.75	0.833	1.3	0.0881	0.647
COCCOC(=O)N1C(=O)[C@@]2(c3cc(C#CCC(C(=O)OC)C(=O)OC)ccc31)[C@H](C(=O)N1CCN(c3ncccn3)CC1)[C@H]1C(=O)O[C@H](c3ccccc3)[C@H](c3ccccc3)N1[C@@H]2c1ccc(OCCO)cc1	0.727	1.44 (inactive)	0.0097	-0.14	0.323	1.35	0.522	1.3	0.17	1.09
CCCCCN1CC=CC23O[C@@H]4/C=C\CCCOC(=O)C4[C@H]2C(=O)N(CCCCCCO)[C@@H]3C1=O (stereo not given in full)	-0.0739	-0.328 (inactive)	-0.262	-0.153	0.858	2.05	1.14	-0.542	-1.01	-0.74
COCCOC(=O)N1C(=O)[C@@]2(c3cc(C#CCC(C(=O)OC)C(=O)OC)ccc31)[C@H](C(=O)N1CCCCCCC1)[C@H]1C(=O)O[C@H](c3ccccc3)[C@H](c3ccccc3)N1[C@@H]2c1ccc(OCCO)cc1	0.786	4.41 (inactive)	1.61	0.738	0.643	3.78	1.06	1.3	1.53	1.15
COC(=O)C[C@H]1O[C@]2(C(=O)N(Cc3ccccc3)c3ccc(NC(C)=O)cc32)[C@@H](C)[C@@H]1[Si](C)(C)c1ccc(OC)cc1	0.298	-0.114 (inactive)	0.0485	-0.13	0.269	0.696	0.189	1.31	0.48	0.355
N#Cc1ccc(NN2C(C(O)C3CCCCC3)C=CC3C(=O)N(c4ccccc4)C(=O)C32)cc1 (stereo not given)	0.919	0.417 (inactive)	0.459	0.0636	0.184	2.62	0.236	1.29	-0.915	1.21
CC(C)NC(=O)[C@@H]1c2ccccc2C(=O)N(Cc2ccccc2)[C@H]1c1ccc(CO)cc1	-0.113	0.601 (inactive)	0.0237	-0.0638	0.706	2.01	0.821	-0.598	-1.38	-0.717
Cc1ccc(S[C@]2(C(=O)NC3CC3)CC(=O)N(Cc3ccccc3)[C@@H]2c2ccc(CO)cc2)cc1	0.391	0.225 (inactive)	-0.284	0.125	0.27	2.78	0.677	-0.664	-1.49	-0.788
O=C(CCN1CCOCC1)c1cccc(O)c1	0.379	0.989 (inactive)	0.324	0.0292	0.634	0.973	0.629	0.922	1.48	0.767
CCOC(=O)C[C@H]1[C@H](OC(=O)c2ccc(-c3ccccc3)cc2)[C@@H](NC(=O)c2ccc3ccccc3c2)c2cc(OCCCO)ccc2N1C(=O)Cc1ccc(OC)cc1	0.605	-0.608 (inactive)	-0.063	-0.11	-0.0752	0.484	0.188	0.41	-0.887	-0.101
CN(C)CCCNC(=O)[C@@]1(Cc2ccccc2I)c2ccccc2C(=O)N(Cc2ccccc2C(F)(F)F)[C@H]1c1ccc(CO)cc1	-0.212	0.179 (inactive)	-0.286	-0.146	0.662	2.4	0.557	1.02	-1.07	-0.17
[N-]=[N+]=NCc1ccccc1C[C@]1(C(=O)NCC(O)CO)N=C(c2ccc(OCCCO)cc2)O[C@H]1c1ccccc1N=[N+]=[N-] (stereo not given in full)	0.675	0.529 (inactive)	0.254	-0.0059	0.652	1.57	0.0131	0.283	-0.44	0.565
CCOC(=O)[C@H]1C/C=C/C[C@H](C(=O)OCC)C(=O)O[C@H]2[C@@H](OC)O[C@H](CO)[C@@H](OC(=O)Nc3ccc4c(c3)OCO4)[C@@H]2OC1=O	0.783	0.622 (inactive)	0.0927	-0.0425	0.484	1.74	0.143	0.521	-0.384	0.468
O=C1OCC=C[C@H]2OC34C=CCN(c5ccc(Cl)cc5)C(=O)[C@H]3N(CCCCCCO)C(=O)[C@@H]4[C@@H]12 (stereo not given in full)	-0.95	0.276 (inactive)	-0.226	-0.148	0.978	0.568	0.688	-1.02	-1.03	-1.59
COCC1=C2[C@@H](CCc3ccccc3)OB(O)C[C@@H]2[C@@H]2C(=O)N(Cc3ccccc3)C(=O)[C@@H]2C1	0.818	-0.524 (inactive)	-0.102	-0.14	0.404	0.532	-0.0804	-0.42	0.137	-0.777

From PubChem BioAssay
